# Assay outcomes deposited in PubChem BioAssay by National Center for Advancing Translational Sciences (NCATS).
# IL1B secr inh – inflammasome signaling inhibition, IL-1 beta readout. THP-1 LPS/ATP IL-1B secretion, AlphaLISA, 16 h; hits give low values. actives 4.7% (n = 360,000). activity change, % at 57.5 µM; in the data active = activity change below about -50%; inconclusive = mostly about -30% to -49%
#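 Secreted IL-1B measured by AlphaLISA bead assay after 16 h compound exposure of THP-1 cells; compounds (final up to 57.5 uM) added 1 h before LPS (250 ng/mL) and ATP (1.25 mM) stimulation; lower signal means less secretion.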
# DT40 TDP1 no CPT – qHTS for Inhibitors of human tyrosyl-DNA phosphodiesterase 1 (TDP1): qHTS in cells in absence of CPT. DT40 Tdp1-/- hTDP1 cells, no CPT, ATP luminescence, 48 h. AID 686978, 2013. Potency, µM (titrated, usually from 46.2 µM), inactives show top-dose activity change, negative = growth inhibition, usual class: inhibitors. actives 15% (n = 420,000); note: potency is the fitted concentration of half-maximal effect; nearly all actives have a fitted effect of over 55% in size
#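 A cellular qHTS used chicken DT40 cells lacking endogenous Tdp1 but carrying stably transfected human TDP1. Compounds were applied without camptothecin, and cell growth kinetics were judged by ATP-dependent luminescence after ≥48 hr.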
# HT1080NT lethal – kills 2HG-producing HT-1080-NT fibrosarcoma cells. HT-1080-NT fibrosarcoma viability, CellTiter-Glo ATP luminescence, 48 h. Potency, µM (doses to about 46.1 µM), inactives show at the highest dose activity, negative = less viability, usual class: cytotoxic. actives 1.6% (n = 360,000);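 note: NT is the 2HG producing partner of a matched IDH1 knockdown line; potency is the fitted concentration of half-maximal effect; 0% = DMSO-treated cells and -100% = media-only wells without cells; nearly all actives have a fitted effect of over 55% in size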
#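 Viability of the 2HG-overproducing fibrosarcoma line after 48 hours of compound exposure at 37 degrees C was determined by luminescence with CellTiter-Glo, and concentration-effect curves were then fitted and categorized.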
# TDP1 cell CPT – DT40-hTDP1 cell growth loss with CPT; chicken DT40 Tdp1-/-;hTDP1 cells + 20 nM CPT, ATP luminescence, 48 h; Potency, µM (highest dose often 46.2 µM), without a hit: at the top dose activity change, negative = growth inhibition, actives largely listed as inhibitors; actives 12% (n = 420,000); AID 686979; note: potency is the fitted concentration of half-maximal effect; nearly all actives have a fitted effect of over 55% in size
#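 Chicken DT40 Tdp1-/- cells complemented with human TDP1, 400 cells/well, exposed to compounds plus 20 nM camptothecin for at least 48 h at 37 C; viability read as ATP content by CellTiter-Glo luminescence.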
# HT1080 IDH1KD tx – kills HT-1080 cells with IDH1 knockdown. AID 686971. Potency, µM (series often up to 46.1 µM), inactives show at the highest dose activity, negative = toxicity, actives largely listed as cytotoxic. actives 2% (n = 360,000). HT-1080 IDH1 knockdown viability, ATP luminescence, 48 h;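 note: potency is the fitted concentration of half-maximal effect; 0% = DMSO wells and -100% = cell-free medium wells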
#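 After a 2 h attachment period, IDH1KD HT-1080 cells took pin-transferred compound for 48 h at 37 °C; ATP-based luminescence after 10 min room-temperature reagent incubation reported viability.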
# ELG1 repair inh – ELG1-dependent DNA repair inhibition | HEK293T ELG1-luciferase reporter, luminescence, 16 h; DNA damage induced by 5-fluorouridine | Potency, µM (top dose mostly 46.1 µM), for the others: at the highest dose activity change, negative = inhibition, usual class: inhibitors | actives 2.3% (n = 330,000) | AID 504467; note: potency is the fitted concentration of half-maximal effect; nearly all actives have a fitted effect of over 55% in size
#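 Overnight (16 hr) co-exposure of 2,000 cells/well to 5-fluorouridine and compound at 37 °C preceded detection. Luciferase was quantified via ONE-Glo luminescence; loss of signal denotes inhibition.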
# An asterisk follows results filed as active; ? = inconclusive; / = no result given. This is a sample that favours compounds with a hit; in the whole collection about 19% have one here. Unless noted, calls come from the whole dose curve; as a rule, active = well fitted curve in the direction sought with a large enough effect; inconclusive = small, poorly fitted or top-dose-only effect, or another doubt; inactive = no such curve, though single readings can be large; an effect the other way counts as inactive or inconclusive. Unless noted, % is set by controls: 0 for no effect and ±100 for the full control effect.
SMILES,IL1B secr inh,DT40 TDP1 no CPT,HT1080NT lethal,TDP1 cell CPT,HT1080 IDH1KD tx,ELG1 repair inh
Cc1ccccc1NC(=O)C1CCN(S(=O)(=O)c2c(C)noc2/C=C/c2ccco2)CC1,/,-13.3%,/,-5.5%,/,/
CCOc1ccc(NC(=O)C(=O)NCCc2csc(-c3ccc(F)cc3)n2)cc1,/,9.0%,/,-22.0%,/,/
O=C(NCC(=O)N1CCN(c2ccccc2)CC1)c1ccc(Cl)cc1,-15.0,-8.8%,0.4%,6.0%,8.4%,-2.5%
COCC(=O)OC1CCn2c1nc1c2C(=O)C(C)=C(NC(C)=O)C1=O (configuration not stated),-1.5,2.31µM*,7.31µM*,2.59µM*,4.61µM*,/
O=C(Nc1nc2ccccc2[nH]1)C1CC(=O)N(c2ccc3c(c2)OCCO3)C1 (configuration not stated),3.9,-21.3%,-11.2%,3.2%,-12.2%,-10.4%
O=c1c2ccccc2nc(/C=C/c2ccccc2)n1CCCO,-16.6,?,-9.8%,?,-3.5%,-28.2%
CCOC(=O)CCCn1nc(C)n2c(cc3sccc32)c1=O,-1.2,?,-3.2%,-13.2%,-2.8%,12.1%
FC(F)(F)c1cc(-c2cccs2)nc2cc(-c3cccs3)nn12,32.4,-24.8%,0.8%,-9.7%,-0.2%,11.5%
CCOc1cc(CNC2CCCC2)cc(Cl)c1OCc1ccccc1,-23.6,?,20.6µM*,?,?,-16.5%
Cc1ccccc1CSc1cn(CC(=O)N2CCCCCC2)c2ccccc12,/,23.1µM*,/,?,/,/
CN1CCN(C(=O)CN2C(=O)COc3ccc(S(=O)(=O)N4CCOCC4)cc32)CC1,3.8,24.7%,6.7%,6.5%,11.2%,14.5%
C=CCNC(=S)N1CCC(C(=O)c2ccc(Cl)cc2)CC1,-3.6,?,1.0%,16.4µM*,-9.1%,?
O=C(c1ccc(F)cc1)C1CCN(C(=S)NCC2CCCO2)CC1 (configuration not stated),44.2,-13.9%,-2.1%,-29.5%,-6.6%,?
COc1cccc(NC(=S)N2CCCN(Cc3ccc(F)cc3)C2)c1,-13.2,23.1µM*,0.0%,-9.6%,?,0.1%
CC1CN(CC(O)COc2ccc(C#N)cc2)CCN1CC(O)COc1ccc(C#N)cc1 (configuration not stated),30.4,23.1µM*,5.7%,20.6µM*,0.2%,-20.5%
O=C(NC1CCCCCCC1)C1c2ccccc2C(=O)N1Cc1cccs1 (configuration not stated),-5.0,?,-4.4%,13µM*,-8.9%,-1.8%
O=C(Cc1ccc(S(=O)(=O)N2CCCCC2)s1)Nc1ccc(F)c(F)c1,-5.5,23.1µM*,-5.3%,16.4µM*,-11.9%,-15.2%
O=C(COc1ccc2ccccc2c1)NNC(=O)c1cnccn1,11.1,23.1µM*,-9.4%,23.1µM*,-5.8%,-2.5%
COc1ncc2ncc(=O)n(C)c2n1,/,0.6%,/,-3.7%,/,/
CCN1CCN(c2ccc(NC(=O)c3ccc4c(c3)[nH]c(=O)n4Cc3ccc(OC)cc3)cc2)CC1,-8.6,?,-1.7%,23.1µM*,-6.7%,0.0%
Cc1csc(SCC(=O)Nc2ccccc2C)n1,5.4,-7.5%,4.5%,0.8%,4.8%,13.5%
